PubChem BioAssay (EPA / NIEHS)
“And” between values parts separate entries of the source, which are not always exact repeats. Identical values can stand only once. Records with an inconclusive call do not appear. A structure can be active in one record and inactive in another. The source made the active and inactive calls. The calls were made as follows, unless noted: active = hit-call score of the fitted dose curve at least 0.9, where 1 is the maximum; inconclusive = response in the unintended direction; inactive = score below 0.9.

Experiments:
[1] = molecular target: Bile acid receptor (Homo sapiens) (UniProt Q96RI1); test: ATG_FXR_TRANS: Attagene TRANS-FACTORIAL HepG2 Assay for Farnesoid X Receptor (FXR) (AID 2282979); settings: HepG2 Attagene TRANS FXR-GAL4 reporter transcription;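 also: hits raise reporter mRNA above DMSO so AC50 marks FXR activation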
Chain of Bile acid receptor (Homo sapiens) (Q96RI1 whole entry, looked up, the tested form may be a part): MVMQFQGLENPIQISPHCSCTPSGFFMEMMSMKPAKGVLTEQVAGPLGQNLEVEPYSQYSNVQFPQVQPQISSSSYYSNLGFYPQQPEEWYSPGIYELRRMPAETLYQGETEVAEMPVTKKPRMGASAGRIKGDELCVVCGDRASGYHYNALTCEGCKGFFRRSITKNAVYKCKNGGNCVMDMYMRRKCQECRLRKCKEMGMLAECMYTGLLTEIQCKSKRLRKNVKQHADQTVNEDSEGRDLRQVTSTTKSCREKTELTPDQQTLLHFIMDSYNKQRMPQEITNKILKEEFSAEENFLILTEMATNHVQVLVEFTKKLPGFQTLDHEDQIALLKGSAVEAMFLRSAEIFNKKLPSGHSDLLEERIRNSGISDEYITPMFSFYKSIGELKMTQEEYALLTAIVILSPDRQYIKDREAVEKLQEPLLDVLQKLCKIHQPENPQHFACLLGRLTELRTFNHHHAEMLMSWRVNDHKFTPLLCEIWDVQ
Summary of the method: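 Read-out: fluorescent reporter transcripts quantified by capillary electrophoresis after RT-PCR of total RNA. Source cells were HepG2 transiently carrying chimeric NR-GAL4 plus GAL4-UAS reporter units, dosed 24 h. Activity fitted upward relative to DMSO baseline.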

[2] = molecular target: human Peroxisome Proliferator-activated Receptor delta (PPARd), PPARD (gene 5467) (UniProt Q03181); test: ATG_PPARd_TRANS: Attagene TRANS-FACTORIAL HepG2 Assay for human Peroxisome Proliferator-activated Receptor delta (PPARd) (AID 2283002)
Chain of human Peroxisome Proliferator-activated Receptor delta (PPARd), PPARD (gene 5467) (Q03181 whole entry, looked up, the tested form may be a part): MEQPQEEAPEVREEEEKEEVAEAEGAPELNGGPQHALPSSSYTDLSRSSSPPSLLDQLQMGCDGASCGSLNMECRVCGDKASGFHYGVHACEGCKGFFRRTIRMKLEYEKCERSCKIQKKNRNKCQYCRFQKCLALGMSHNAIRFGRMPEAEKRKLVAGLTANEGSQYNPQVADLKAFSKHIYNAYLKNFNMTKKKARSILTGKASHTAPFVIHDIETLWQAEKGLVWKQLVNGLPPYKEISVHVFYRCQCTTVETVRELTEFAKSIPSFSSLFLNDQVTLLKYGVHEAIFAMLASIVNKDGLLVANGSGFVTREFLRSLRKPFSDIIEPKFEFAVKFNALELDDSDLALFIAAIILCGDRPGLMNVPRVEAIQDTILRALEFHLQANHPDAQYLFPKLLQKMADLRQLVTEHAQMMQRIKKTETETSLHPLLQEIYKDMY
Summary of the method: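 Read-out: reporter mRNA induction, quantified by fluorescent RT-PCR products resolved by capillary electrophoresis. Human HepG2 liver cells carried transiently transfected Gal4-UAS reporter constructs with chimeric NR-Gal4 fusions. Cells were dosed for 24 h; DMSO served as baseline.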

[3] = molecular target: Aryl hydrocarbon receptor (Homo sapiens) (UniProt P35869); test: ATG_Ahr_CIS: Attagene CIS-FACTORIAL HepG2 Assay for human Aryl Hydrocarbon Receptor (Ahr) (AID 2282930; active = hit-call score of the fitted dose curve at least 0.9, where 1 is the maximum; inactive = score below 0.9); settings: HepG2 AhR cis-factorial reporter transcription; actives raise or lower the signal
Chain of Aryl hydrocarbon receptor (Homo sapiens) (P35869 whole entry, looked up): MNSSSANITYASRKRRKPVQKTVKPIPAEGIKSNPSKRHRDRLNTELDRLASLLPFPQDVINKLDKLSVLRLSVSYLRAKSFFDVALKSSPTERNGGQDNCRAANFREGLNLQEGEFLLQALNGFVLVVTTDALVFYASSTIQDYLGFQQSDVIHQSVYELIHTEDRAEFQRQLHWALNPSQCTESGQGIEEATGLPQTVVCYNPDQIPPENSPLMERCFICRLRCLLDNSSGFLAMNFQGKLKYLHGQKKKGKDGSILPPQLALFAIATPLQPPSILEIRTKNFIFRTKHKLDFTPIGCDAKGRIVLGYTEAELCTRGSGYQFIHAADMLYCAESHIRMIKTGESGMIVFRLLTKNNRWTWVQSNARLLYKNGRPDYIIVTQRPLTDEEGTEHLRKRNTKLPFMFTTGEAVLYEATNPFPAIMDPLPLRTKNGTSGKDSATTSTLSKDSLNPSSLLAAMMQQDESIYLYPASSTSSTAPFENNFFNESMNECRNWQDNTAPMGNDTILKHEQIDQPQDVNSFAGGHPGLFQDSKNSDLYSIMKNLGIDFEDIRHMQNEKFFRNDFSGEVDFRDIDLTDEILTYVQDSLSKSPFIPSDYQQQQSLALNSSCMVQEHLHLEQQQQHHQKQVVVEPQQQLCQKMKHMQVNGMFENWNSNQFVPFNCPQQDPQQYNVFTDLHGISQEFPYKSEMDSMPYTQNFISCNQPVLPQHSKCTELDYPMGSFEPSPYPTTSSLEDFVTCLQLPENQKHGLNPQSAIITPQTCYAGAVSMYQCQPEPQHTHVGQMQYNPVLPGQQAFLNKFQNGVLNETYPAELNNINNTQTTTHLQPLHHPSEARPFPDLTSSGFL
Summary of the method: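 Read-out: reporter mRNA quantified by RT-PCR with fluorescent primer extension and capillary electrophoresis. Human HepG2 liver cells carried transfected cis-promoter reporter units and were exposed to chemical for 24 h; gain or loss fitted relative to DMSO.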

[4] = molecular target: Estrogen-related receptor gamma (Homo sapiens) (UniProt P62508); test: ATG_ERRg_TRANS: Attagene TRANS-FACTORIAL HepG2 Assay for human Estrogen-Related Receptor gamma (ERRg) (AID 2282977); settings: HepG2 Attagene TRANS reporter, ERRg transactivation;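 also: hits increase reporter signal over DMSO so potencies reflect activators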
Chain of Estrogen-related receptor gamma (Homo sapiens) (P62508 whole entry, looked up, the tested form may be a part): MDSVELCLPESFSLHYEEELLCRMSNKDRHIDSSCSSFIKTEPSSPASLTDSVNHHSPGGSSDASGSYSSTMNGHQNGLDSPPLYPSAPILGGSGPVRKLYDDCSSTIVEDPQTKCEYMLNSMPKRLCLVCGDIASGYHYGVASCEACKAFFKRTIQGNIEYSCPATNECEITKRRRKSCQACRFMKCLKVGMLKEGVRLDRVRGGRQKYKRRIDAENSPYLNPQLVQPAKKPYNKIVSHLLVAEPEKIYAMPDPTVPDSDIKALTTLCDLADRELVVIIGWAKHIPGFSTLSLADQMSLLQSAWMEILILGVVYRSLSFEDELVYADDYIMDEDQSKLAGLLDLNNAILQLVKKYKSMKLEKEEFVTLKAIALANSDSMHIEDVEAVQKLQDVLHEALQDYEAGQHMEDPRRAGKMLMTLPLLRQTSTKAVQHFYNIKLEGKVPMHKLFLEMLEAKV
Summary of the method: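 Readout: fluorescent reporter-mRNA fragments resolved by capillary electrophoresis after RT-PCR and HpaI cut. Cells: transiently transfected HepG2 carrying GAL4-UAS reporters driven by exogenous NR-Gal4 chimeras, dosed 24 h. Activity fitted upward relative to DMSO baseline.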

[5] = molecular target: Estrogen receptor beta (Homo sapiens) (UniProt Q92731); test: OT_ER_ERbERb_0480: Odyssey Thera (OT) 8-hour HEK293T Protein-Complementation Assay for Estrogen Receptor-beta/-beta Homodimer (AID 2283357);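 also: active means signal gain over DMSO baseline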
Chain of Estrogen receptor beta (Homo sapiens) (Q92731 whole entry, looked up, the tested form may be a part): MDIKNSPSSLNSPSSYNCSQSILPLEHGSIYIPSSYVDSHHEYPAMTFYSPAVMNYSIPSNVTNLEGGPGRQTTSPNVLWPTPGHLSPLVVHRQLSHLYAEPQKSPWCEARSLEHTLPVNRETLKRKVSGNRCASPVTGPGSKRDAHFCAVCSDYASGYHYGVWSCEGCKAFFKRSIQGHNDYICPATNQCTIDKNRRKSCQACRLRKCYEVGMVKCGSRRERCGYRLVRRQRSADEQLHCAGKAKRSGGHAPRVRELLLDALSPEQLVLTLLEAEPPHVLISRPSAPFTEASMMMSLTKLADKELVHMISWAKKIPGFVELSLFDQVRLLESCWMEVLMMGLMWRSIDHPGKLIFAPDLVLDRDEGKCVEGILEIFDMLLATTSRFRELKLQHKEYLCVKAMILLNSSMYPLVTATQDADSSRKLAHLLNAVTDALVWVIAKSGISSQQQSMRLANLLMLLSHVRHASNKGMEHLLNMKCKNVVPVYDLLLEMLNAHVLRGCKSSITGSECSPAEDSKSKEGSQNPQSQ
Summary of the method: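 Homodimerization of ER-beta LBD measured by protein-fragment complementation in HEK293T; 8 h dosing; fixed, Draq5 counterstain; fluorescence intensity gain over DMSO baseline, positive fitting direction; laser scanning cytometry.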

[6] = molecular target: Estrogen receptor beta (Homo sapiens) (UniProt Q92731); test: OT_ER_ERbERb_1440: Odyssey Thera (OT) 24-hour HEK293T Protein-Complementation Assay for Estrogen Receptor-beta/-beta Homodimer (AID 2283380);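 also: scored as signal increase over DMSO baseline for both agonists and antagonists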
Summary of the method: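 HEK293T cells stably expressing ER beta LBD (aa 310-547) homodimer fragment-complementation reporter, dosed 24 h. Cells formaldehyde-fixed, Draq5-stained; gain in nuclear (agonist) or nuclear plus cytoplasmic (antagonist) fluorescence versus DMSO read by laser scanning cytometry.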

[7] = molecular target: Retinoic acid receptor RXR-alpha (Homo sapiens) (UniProt P19793); test: OT_NURR1_NURR1RXRa_1440: Odyssey Thera (OT) 24-hour HEK293T Protein Complementation Assay for Nurr1/retinoid X receptor (RXR) (AID 2283386)
Chain of Retinoic acid receptor RXR-alpha (Homo sapiens) (P19793 whole entry, looked up, the tested form may be a part): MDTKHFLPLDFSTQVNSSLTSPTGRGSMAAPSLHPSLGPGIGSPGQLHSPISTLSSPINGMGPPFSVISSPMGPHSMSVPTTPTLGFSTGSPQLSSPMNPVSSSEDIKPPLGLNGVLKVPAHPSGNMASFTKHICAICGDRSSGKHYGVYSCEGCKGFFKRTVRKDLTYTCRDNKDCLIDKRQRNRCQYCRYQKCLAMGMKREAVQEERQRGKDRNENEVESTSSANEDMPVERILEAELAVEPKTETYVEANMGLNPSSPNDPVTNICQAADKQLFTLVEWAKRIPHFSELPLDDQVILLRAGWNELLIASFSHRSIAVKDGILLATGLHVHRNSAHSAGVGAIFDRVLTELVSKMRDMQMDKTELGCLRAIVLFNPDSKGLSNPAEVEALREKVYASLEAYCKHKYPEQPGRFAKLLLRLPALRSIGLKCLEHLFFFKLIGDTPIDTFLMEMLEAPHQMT
Summary of the method: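 Fluorescence PCA read-out; HEK293T; 24 h post-dose; bait/prey fused to reporter fragments; gain-of-signal fit vs DMSO negative control.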

[8] = ATG_ERE_CIS: Attagene CIS-FACTORIAL HepG2 Assay for Estrogen Response Element (ERE) (AID 2282940; active = hit-call score of the fitted dose curve at least 0.9, where 1 is the maximum; inactive = score below 0.9); settings: HepG2 ERE cis-reporter, Attagene RNA transcript; actives raise or lower the signal
Summary of the method: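 Readout: reporter mRNA induction by RT-PCR, FAM-labelled primer extension, HpaI digestion and capillary electrophoresis, 24 h after dosing transfected HepG2 cells. Endogenous transcription factors act on cis-element-regulated reporters. Gain or loss fitted against DMSO.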

[9] = CCTE_Harrill_HTTr_CellCount_MCF7: CCTE's Cell Proliferation Assessment for the High-Throughput Transcriptomics (HTTr) Platform, Harrill Lab (AID 2284012);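 also: count of Hoechst-stained nuclei per well by high-content imaging in MCF-7 cells; cells exposed to compound for six hours; intended direction is loss of nuclei count meaning fewer cells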
Summary of the method: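 Readout: Hoechst nuclear count by high-content imaging. MCF-7, 8-point dilution series, 6 h exposure. Bidirectional fit vs DMSO baseline.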

[10] = molecular target: human Retinoic Acid Receptor gamma (RARg), RARG (gene 5916) (UniProt P13631); test: ATG_RARg_TRANS: Attagene TRANS-FACTORIAL HepG2 Assay for human Retinoic Acid Receptor gamma (RARg) (AID 2283009)
Chain of human Retinoic Acid Receptor gamma (RARg), RARG (gene 5916) (P13631 whole entry, looked up, the tested form may be a part): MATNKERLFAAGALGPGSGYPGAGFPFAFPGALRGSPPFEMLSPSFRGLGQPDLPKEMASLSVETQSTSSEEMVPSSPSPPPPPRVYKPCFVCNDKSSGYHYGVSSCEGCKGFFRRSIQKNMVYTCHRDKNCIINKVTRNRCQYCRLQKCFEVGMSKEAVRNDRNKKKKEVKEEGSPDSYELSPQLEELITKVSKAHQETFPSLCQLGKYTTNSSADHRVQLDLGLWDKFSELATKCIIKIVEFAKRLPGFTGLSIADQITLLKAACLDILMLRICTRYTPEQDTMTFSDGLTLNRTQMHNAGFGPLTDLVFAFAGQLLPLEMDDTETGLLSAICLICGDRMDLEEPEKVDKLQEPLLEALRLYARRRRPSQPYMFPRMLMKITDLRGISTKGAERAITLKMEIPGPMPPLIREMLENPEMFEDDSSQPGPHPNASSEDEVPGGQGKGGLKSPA
Summary of the method: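 Readout: reporter transcript levels via RT-PCR, 6-FAM primer-extension labelling, HpaI digestion and capillary electrophoresis. Cells: HepG2 carrying transfected RARg-GAL4 chimera plus UAS reporter set. Dosing 24 h; DMSO negative control.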

[11] = ACEA_AR_agonist_AUC_viability: ACEA Biosciences xCELLigence Real-Time Cell Analysis on Androgen Receptor Agonism for Viability (AID 2283775)
Summary of the method: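 Viability endpoint from xCELLigence impedance in 22Rv1 prostate cells at 80 h. Eight-point series, 100 uM maximum final.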

[12] = ACEA_AR_antagonist_AUC_viability: ACEA Biosciences xCELLigence Real-Time Cell Analysis on Androgen Receptor Antagonism for Viability (AID 2283776);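 also: 22Rv1 human prostate cancer cells growing on impedance electrode plates; area under impedance growth curve at 80 h after dosing as viability; hits lower the growth signal relative to DMSO meaning cytotoxicity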
Summary of the method: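 Impedance read-out (RT-CES): area under growth curve at 80 h post-dose, loss of signal scored vs DMSO baseline. 22Rv1 cells; 8-pt 1:4 series, top 100 uM final, ≤0.5% DMSO; biological duplicate.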

[13] = ATG_M_19_TRANS: Attagene TRANS-FACTORIAL HepG2 Assay for M19 Transcription Factor (Internal Marker) (AID 2282974); settings: HepG2 Attagene TRANS-FACTORIAL M19 internal marker reporter
Summary of the method: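 Measured here: internal-marker reporter transcript from HepG2 cells transfected with MRTUs, harvested at 24 h. cDNA PCR products were 6-FAM labelled by primer extension, cut with HpaI for 2 h at 37 C, and resolved by CE.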

[14] = molecular target: Peroxisome proliferator-activated receptor gamma (Homo sapiens) (UniProt P37231); test: OT_PPARg_PPARgSRC1_0480: Odyssey Thera (OT) 8-hour Protein-Complementation Assay for Peroxisome Proliferator-activated Receptor Gamma / SRC-1 Co-activator (AID 2283387);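 also: nuclear to cytoplasmic split Venus YFP fluorescence ratio reporting PPARg SRC-1 interaction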
Chain of Peroxisome proliferator-activated receptor gamma (Homo sapiens) (P37231 whole entry, looked up, the tested form may be a part): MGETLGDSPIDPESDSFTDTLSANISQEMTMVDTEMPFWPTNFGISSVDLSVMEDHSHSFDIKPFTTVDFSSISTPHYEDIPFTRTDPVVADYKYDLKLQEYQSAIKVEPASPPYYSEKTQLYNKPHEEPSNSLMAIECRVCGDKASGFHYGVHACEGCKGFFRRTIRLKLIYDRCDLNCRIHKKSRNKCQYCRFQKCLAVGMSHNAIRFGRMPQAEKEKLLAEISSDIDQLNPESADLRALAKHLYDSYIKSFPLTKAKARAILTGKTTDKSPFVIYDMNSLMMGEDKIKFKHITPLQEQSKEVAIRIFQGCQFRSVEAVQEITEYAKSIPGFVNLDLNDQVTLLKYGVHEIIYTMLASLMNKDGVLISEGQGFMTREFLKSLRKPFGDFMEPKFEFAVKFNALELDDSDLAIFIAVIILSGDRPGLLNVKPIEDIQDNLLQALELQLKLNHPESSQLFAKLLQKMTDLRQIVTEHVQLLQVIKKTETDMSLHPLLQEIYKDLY
Summary of the method: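 Protein-fragment complementation of split Venus YFP reports PPARg/SRC-1 interaction in HEK293T (transfected 48 h before treatment), exposed 8 h. Readout: N/C fluorescence ratio at 488 nm from imaging, Draq5 for segmentation, positive fit relative to DMSO.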

[15] = molecular target: Peroxisome proliferator-activated receptor gamma (Homo sapiens) (UniProt P37231); test: OT_PPARg_PPARgSRC1_1440: Odyssey Thera (OT) 24-hour Protein-Complementation Assay for Peroxisome Proliferator-activated Receptor Gamma/ SRC-1 Co-activator (AID 2283388);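 also: nuclear to cytoplasmic ratio of reconstituted Venus YFP fluorescence in fixed imaged cells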
Summary of the method: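 Readout: nuclear-to-cytoplasmic 488 nm fluorescence ratio, ≥350 cells per image, 8 images per well, after 24 h compound exposure of HEK293T expressing PPARg/SRC-1 split-YFP fusions. Activity fitted in positive direction against DMSO.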

[16] = read-out: Human Leukocyte Antigen - DR isotype (HLADR), HLA-DRA (gene 3122); test: BSK_3C_HLADR: BioMAP Diversity Plus: 3C Assay for Human Leukocyte Antigen - DR isotype (HLADR) Biomarker Activity (AID 2283019; active = hit-call score of the fitted dose curve at least 0.9, where 1 is the maximum; inactive = score below 0.9); settings: primary human endothelial cells (HUVEC); actives raise or lower the signal
Summary of the method: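 HUVEC, 3C stimulation, 24 h post-dose; HLA-DR by ELISA; bidirectional curve fit vs DMSO baseline; gain or loss of signal scored.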

[17] = read-out: Pselectin, SELP (gene 6403); test: BSK_4H_Pselectin: BioMAP Diversity Plus: 4H Assay for Pselectin Biomarker Activity (AID 2283026; active = hit-call score of the fitted dose curve at least 0.9, where 1 is the maximum; inactive = score below 0.9); settings: primary human endothelial cells (HUVEC); actives raise or lower the signal
Summary of the method: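 HUVEC, 24 h chemical exposure; P-selectin read by ELISA. Bidirectional curve fit vs DMSO baseline; gain or loss of signal scored.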

[18] = read-out: serum amyloid A (SAA), SAA1 (gene 6288); test: BSK_CASM3C_SAA: BioMAP Diversity Plus: CASM3C Assay for serum amyloid A (SAA) Biomarker Activity (AID 2283049; active = hit-call score of the fitted dose curve at least 0.9, where 1 is the maximum; inactive = score below 0.9;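 also: SAA protein level quantified by ELISA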); settings: primary human coronary artery smooth muscle cells; actives raise or lower the signal
[19] = read-out: Vascular cell adhesion molecule 1 (VCAM1), VCAM1 (gene 7412); test: BSK_CASM3C_VCAM1: BioMAP Diversity Plus: CASM3C Assay for Vascular cell adhesion molecule 1 (VCAM1) Biomarker Activity (AID 2283055; active = hit-call score of the fitted dose curve at least 0.9, where 1 is the maximum; inactive = score below 0.9;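 also: VCAM-1 protein level quantified by ELISA on the cells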); settings: primary human coronary artery smooth muscle cells; actives raise or lower the signal
[20] = BSK_SAg_PBMCCytotoxicity: PBMC Cytotoxicity Assessment in the BioMAP Diversity Plus: SAg Assay (AID 2283093; active = hit-call score of the fitted dose curve at least 0.9, where 1 is the maximum; inactive = score below 0.9;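 also: fitted both ways against DMSO so a hit may be loss or gain of signal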;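 as to AC50: PBMC superantigen activated with SEB plus TSST-1 one hour after compound addition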); settings: primary human HUVEC with PBMC
Summary of the method: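 PBMC viability by Alamar Blue reduction, fluorescence read at 546/580 nm after 6 h dye exposure. Cells were dosed 1 h before SEB plus TSST-1 activation (20 ng/mL final each), then held 90 h; endothelial/PBMC human co-culture.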

Measured: AC50

CCOc1ccc2c(c1)C(C)CC(C)(C)N2 (stereo not drawn)
inactive: [1] | [2]

CC(C)n1c(/C=C/[C@@H](O)C[C@@H](O)CC(=O)O)c(-c2ccc(F)cc2)c2ccccc21
active: [3] 51.7 µM

CC(C)CC(=O)CC(C)C
inactive: [4] | [5] | [6] | [7]

CCCC(=O)OC
inactive: [8]

Cc1ccnc(N)c1
inactive: [9]

O=C1NC(=O)C2CC=CCC12 (stereo not drawn)
inactive: [2] | [10] | [5] | [6] | [7] | [11] | [12]

CCCCCC1CCCC(=O)O1 (stereo not drawn)
inactive: [4] | [1] | [10]

CC1=C(CC(=O)O)c2cc(F)ccc2/C1=C\c1ccc(S(C)=O)cc1 (stereo not drawn)
inactive: [13] | [2] | [9]
active: [3] 3.48 µM

O=C(O)Cc1c[nH]c2ccccc12
inactive: [4] | [1] | [9]

O=C(OCc1ccccc1)c1ccccc1
inactive: [13] | [14] | [15]

COc1c2occc2cc2ccc(=O)oc12
inactive: [1]

COC(=O)/C=C\C(=O)OC
active: [19] 20 µM
inactive: [4] | [16] | [17] | [18] | [20]

O=C(O)/C=C/C(=O)O
inactive: [5] | [6] | [11] | [12] | [9]

CCCCn1cc[n+](C)c1
inactive: [3]

CCCCNC(N)=O
inactive: [1]

CN(C)N=Nc1ccccc1
inactive: [13] | [4]

CC[N+](CC)(CC(=O)Nc1c(C)cccc1C)Cc1ccccc1
inactive: [16] | [17] | [18] | [19] | [20] | [7] | [14] | [15]

O=C(C(=O)c1ccccc1)c1ccccc1
inactive: [13] | [4] | [16] | [17] | [18] | [19] | [20]

CC(C)(C)NC(=O)[C@@H]1CN(Cc2cccnc2)CCN1C[C@@H](O)C[C@@H](Cc1ccccc1)C(=O)N[C@H]1c2ccccc2C[C@H]1O
inactive: [13] | [1]
active: [3] 57.2 µM

CCO[Si](OCC)(OCC)c1ccccc1
inactive: [13]

CN(C)CCC(c1ccc(Cl)cc1)c1ccccn1 (stereo not drawn)
inactive: [3] | [16] | [18] | [19] | [20]
active: [17] 502 nM

Brc1ccc(Oc2ccc(Br)cc2)cc1
inactive: [13] | [2]

CC(O)(P(=O)(O)O)P(=O)(O)O
inactive: [3]

C[Si](C)(C)O[Si](C)(C)O[Si](C)(C)C
inactive: [3] | [5] | [6] | [7] | [14] | [15] | [11] | [12]

O=C(O)c1ccccc1C(=O)O
inactive: [8] | [7] | [11] | [12]

CCC(C)C1N=C(C)C(C)S1 (stereo not drawn)
inactive: [4] | [2]

COc1ccc(C(=O)c2ccccc2O)c(O)c1
active: [16] 20 µM | [17] 20000 nM | [19] 13.4 µM and 3.97 µM
inactive: [16] | [17] | [18] | [20]

CCCCC(CC)COC(=O)C=Cc1ccc(OC)cc1 (stereo not drawn)
active: [16] 30.4 µM and 22.1 µM | [17] 33.3 µM and 38.7 µM | [18] 32.3 µM | [19] 14.9 µM | [20] 36.1 µM
inactive: [18] | [19] | [20] | [9]
